Inconclusive results are not listed. Activity calls are given as the source filed them. Cut-off not given; nearly all actives show IC50 up to about 30 µM.
Experiment: SU-DIPG-XXV glioma cell viability, MIPE5.0 library, qHTS (AID 1347068);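 on IC50: cells exposed to compound for 48 hours before viability readout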

Structure (SMILES)	IC50	outcome
N#Cc1ccc(-c2c(-c3ncn[nH]3)sc(N3CCOCC3)c2C#N)c(F)c1	4680 nM (active)	
O=C(NC[C@H](O)CN1CCc2ccccc2C1)c1ccnc(NC2CCC2)c1		inactive
C=CC(=O)Nc1cccc(Sc2nc(Nc3ccc(N4CCN(C)CC4)cc3)ncc2Cl)c1	1660 nM (active)	
Cc1cc(O)c(-c2ccc([C@@H](C)CN(C)C)cc2)c2c1[nH]c(=O)c1sccc12	332 nM (active)	
Nc1nccc2c1ncn2[C@@H]1C=C(CO)[C@@H](O)[C@H]1O		inactive
CCNCCc1ccc(CN(CC)c2cc(OC)ccc2[C@@H]2CCc3cc(O)ccc3C2)cc1	3320 nM (active)	
CC1(C(=O)O)CCC2(C)CCC3(C)C(=CC(=O)C4C5(C)CCC(OC6OC(C(=O)O)C(O)C(O)C6OC6OC(C(=O)O)C(O)C(O)C6O)C(C)(C)C5CCC43C)C2C1 (centres undefined)		inactive
COC1(c2sc3c(N4CCOCC4)nc(-c4cnc(N)nc4)nc3c2C)COC1	1180 nM (active)	
C=Cc1cc(O)cc2nc(-c3ccc(O)c(F)c3)oc12		inactive
O=C1OC(COc2ccccc2[N+](=O)[O-])CC1Cc1ccccc1 (centres undefined)		inactive
CN(C)N(C)C(=O)[C@@]1(Cc2ccccc2)CCCN(C(=O)[C@@H](Cc2c[nH]c3ccccc23)NC(=O)C(C)(C)N)C1		inactive
CC(C)n1c(=O)cc(N[C@@H](C)c2ccccc2)[nH]c1=O		inactive
NC(=O)c1cccc(-c2cc(Nc3ccc(OC(F)(F)F)cc3)ncn2)c1	18600 nM (active)	
CC1(C)CCC2(CC1)N[C@@H](C(=O)N[C@@H]1CC[C@@H](C(N)=O)OC1)[C@H](c1ccnc(Cl)c1F)[C@]21C(=O)Nc2cc(Cl)ccc21		inactive

From PubChem BioAssay
